In PubChem BioAssay:
Activity calls are given as the source filed them.

Columns and labels:
[1] = E. coli DRC41 culture turbidity changes, primary screen, E. coli filamentation inducer project, strain DRC41, OD650, 48 h (AID 1152);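 note: E. coli MC1000 strain DRC41 lacking acrAB efflux pump and sulA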; details: E. coli DRC41 (acrAB sulA), higher = more signal, called active from +8 up or from −8 down
[2] = small-molecule binders of probe aLefty1, primary screen, biochemical, small-molecule microarray, 635/667 nm fluorescence (AID 1153); details: higher = more signal;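 note: score merges spot fluorescence with signal-to-noise ratio from the scanned slide images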
[3] = PSAC antagonists in infected red cells, primary screen, cell-based, P. falciparum Indochina, OD700, 1 h (AID 1154); details: P. falciparum Indochina infected RBC osmotic lysis, higher = more signal, called active from +8 up or from −8 down
[4] = PSAC antagonists in infected red cells, primary screen, cell-based, P. falciparum Indochina, OD700, 2 h (AID 1155);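 note: lysis reports solute entry through the parasite surface anion channel PSAC; channel blockers reduce lysis of infected cells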; details: P. falciparum Indochina infected erythrocytes, osmotic lysis OD700; higher = more signal, called active from +8 up or from −8 down
[5] = osmotic lysis modulators in infected erythrocytes, primary screen, PSAC antagonist project, cell-based, P. falciparum Indochina, OD700, 3 h (AID 1156); details: higher = more signal, called active from +8 up or from −8 down
[6] = PSAC antagonists in infected red cells, primary screen, cell-based, P. falciparum Indochina, OD700, 18 h (AID 1157); details: P. falciparum Indochina infected erythrocytes, osmotic lysis OD700, 18 h; higher = more signal, called active from +8 up or from −8 down
[7] = modulators of S6 phosphorylation in cells, primary screen, cell-based, A549, cytoblot, luminescence, serum-stimulated (AID 1158); details: A549 phospho-S6 cytoblot, 5 h, higher = more signal;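 note: serum-stimulated A549 lung adenocarcinoma cells; signal is phosphorylated S6 detected by cytoblot immunostaining with HRP secondary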
[8] = biological target: NADPH oxidase 2 (Homo sapiens) (UniProt P04839); assay: NOX2-dependent H2O2 signal modulators, primary screen, NOX inhibitor project, cell-based, HEK293-NOX2, PMA-stimulated, Amplex Red fluorescence (AID 1159); details: 45 min, higher = more signal, called active from +8 up or from −8 down; note: test concentration not given here
[9] = biological target: NADPH oxidase 4 (Homo sapiens) (UniProt Q9NPH5); assay: NOX4-dependent H2O2 signal modulators, primary screen, NOX inhibitor project, cell-based, HEK293-NOX4, tetracycline-induced, Amplex Red fluorescence (AID 1160); details: 45 min, higher = more signal, called active from +8 up or from −8 down
[10] = biological target: NADPH oxidase 5 (Homo sapiens) (UniProt Q96PH1); assay: NOX5-dependent H2O2 signal modulators, primary screen, NOX inhibitor project, cell-based, HEK293-NOX5, Amplex Red fluorescence (AID 1161); details: HEK293-NOX5, ionomycin, 45 min, higher = more signal
[11] = A549 cell viability effects, profiling panel, calcein-AM fluorescence, 48 h, basal (AID 1162); details: higher = more signal; note: test concentration not given here
[12] = adipocyte viability effects, profiling panel, cell-based, 3T3-L1 adipocytes, calcein-AM fluorescence, 48 h, basal (AID 1163); details: 3T3-L1 adipocytes viability, higher = more signal; note: test concentration not given here
[13] = HepG2 cell viability effects, profiling panel, calcein-AM fluorescence, 48 h, basal (AID 1164); details: higher = more signal; note: test concentration not given here
[14] = MM1S cell viability effects, profiling panel, calcein-AM fluorescence, 48 h, basal (AID 1165); details: higher = more signal;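 note: viability of MM1S multiple myeloma cells under basal unstimulated conditions; test concentration not given here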
[15] = basal RPMI8226 viability, no added stimulus, profiling panel, cell-based, calcein-AM fluorescence, 48 h, PK04 Diversity Set (AID 1166); details: RPMI8226 myeloma viability, higher = more signal;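 note: cells grown under basal conditions without added stimulus; test concentration not given here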
[16] = basal HepG2 mitochondrial membrane potential changes, profiling panel, cell-based, JC-1 fluorescence, 24 h, 100 nL compound (AID 1167); details: higher = more signal; note: test concentration not given here
[17] = basal 3T3-L1 adipocyte mitochondrial potential changes, profiling panel, cell-based, JC-1 fluorescence, 3T3-L1 adipocytes, 24 h, 100 nL compound (AID 1168); details: JC-1 mitochondrial fluorescence, higher = more signal, called active from +8 up or from −8 down; note: test concentration not given here
[18] = basal RPMI8226 mitochondrial membrane potential changes, profiling panel, cell-based, JC-1 fluorescence, 24 h, 100 nL compound (AID 1169); details: RPMI8226 myeloma, JC-1 mitochondrial potential fluorescence, higher = more signal; note: test concentration not given here
[19] = basal MM1S mitochondrial membrane potential changes, profiling panel, cell-based, JC-1 fluorescence, 24 h, 100 nL compound (AID 1170); details: higher = more signal; note: test concentration not given here
[20] = A549 lung cancer cell viability effects, profiling panel, resazurin fluorescence, 24 h, PK04 Diversity Set (AID 1171); details: higher = more signal, called active from +8 up or from −8 down; note: test concentration not given here

Sequence of NADPH oxidase 4 (Homo sapiens) (Q9NPH5 whole entry, looked up): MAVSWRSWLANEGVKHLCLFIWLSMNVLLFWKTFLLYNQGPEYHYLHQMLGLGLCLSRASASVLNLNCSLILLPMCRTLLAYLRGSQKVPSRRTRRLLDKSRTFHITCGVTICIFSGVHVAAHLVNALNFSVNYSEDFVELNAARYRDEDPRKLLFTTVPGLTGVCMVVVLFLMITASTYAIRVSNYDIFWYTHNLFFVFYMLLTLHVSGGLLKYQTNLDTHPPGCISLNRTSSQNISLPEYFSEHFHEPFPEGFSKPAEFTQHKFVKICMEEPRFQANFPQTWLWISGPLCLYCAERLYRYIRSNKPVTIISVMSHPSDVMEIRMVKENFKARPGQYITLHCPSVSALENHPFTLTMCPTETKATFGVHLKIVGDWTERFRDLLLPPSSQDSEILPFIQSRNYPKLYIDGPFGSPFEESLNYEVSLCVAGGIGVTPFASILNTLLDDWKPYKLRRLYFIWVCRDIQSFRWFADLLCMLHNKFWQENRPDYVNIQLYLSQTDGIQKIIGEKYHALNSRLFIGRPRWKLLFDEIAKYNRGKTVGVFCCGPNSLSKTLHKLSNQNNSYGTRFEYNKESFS
Sequence of NADPH oxidase 2 (Homo sapiens) (P04839 whole entry, looked up): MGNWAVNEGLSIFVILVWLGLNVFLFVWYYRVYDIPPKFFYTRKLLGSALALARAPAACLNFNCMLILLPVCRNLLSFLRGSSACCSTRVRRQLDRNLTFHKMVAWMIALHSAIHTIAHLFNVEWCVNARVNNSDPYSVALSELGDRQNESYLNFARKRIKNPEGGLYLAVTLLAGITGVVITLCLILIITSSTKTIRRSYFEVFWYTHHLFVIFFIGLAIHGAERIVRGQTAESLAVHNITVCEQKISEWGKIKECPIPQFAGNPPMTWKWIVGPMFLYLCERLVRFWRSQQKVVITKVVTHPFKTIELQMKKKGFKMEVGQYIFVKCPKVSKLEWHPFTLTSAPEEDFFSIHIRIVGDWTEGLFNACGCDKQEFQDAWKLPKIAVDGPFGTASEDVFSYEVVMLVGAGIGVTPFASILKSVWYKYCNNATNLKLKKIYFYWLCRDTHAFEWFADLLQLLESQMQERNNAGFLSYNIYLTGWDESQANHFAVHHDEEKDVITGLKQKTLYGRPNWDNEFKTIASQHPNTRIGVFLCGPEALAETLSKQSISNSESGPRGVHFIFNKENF
Sequence of NADPH oxidase 5 (Homo sapiens) (Q96PH1 whole entry, looked up): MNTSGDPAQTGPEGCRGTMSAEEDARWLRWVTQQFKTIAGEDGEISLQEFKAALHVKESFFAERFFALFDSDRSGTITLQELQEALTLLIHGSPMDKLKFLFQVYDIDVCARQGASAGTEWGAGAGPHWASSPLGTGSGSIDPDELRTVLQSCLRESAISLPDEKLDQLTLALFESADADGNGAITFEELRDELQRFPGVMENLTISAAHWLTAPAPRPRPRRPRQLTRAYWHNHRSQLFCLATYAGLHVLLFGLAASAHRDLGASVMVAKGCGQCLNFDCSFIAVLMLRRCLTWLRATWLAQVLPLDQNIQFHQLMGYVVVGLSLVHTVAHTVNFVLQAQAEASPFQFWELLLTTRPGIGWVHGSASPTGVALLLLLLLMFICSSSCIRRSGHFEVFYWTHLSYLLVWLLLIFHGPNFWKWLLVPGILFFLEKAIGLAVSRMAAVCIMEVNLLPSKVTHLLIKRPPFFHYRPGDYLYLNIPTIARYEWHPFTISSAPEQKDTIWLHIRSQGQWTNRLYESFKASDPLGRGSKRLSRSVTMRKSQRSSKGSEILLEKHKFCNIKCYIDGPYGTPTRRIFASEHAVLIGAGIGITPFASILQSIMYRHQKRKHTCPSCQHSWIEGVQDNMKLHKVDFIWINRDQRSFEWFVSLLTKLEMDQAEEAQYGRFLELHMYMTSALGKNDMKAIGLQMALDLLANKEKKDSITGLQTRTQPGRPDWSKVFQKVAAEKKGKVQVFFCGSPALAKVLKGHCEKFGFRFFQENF

Row | Compound | z-score [1] | composite z-score [2] | z-score [3] | z-score [4] | z-score [5] | z-score [6] | z-score [7] | z-score [8] | z-score [9] | z-score [10] | z-score [11] | z-score [12] | z-score [13] | z-score [14] | z-score [15] | z-score [16] | z-score [17] | z-score [18] | z-score [19] | z-score [20]
1 | CC(C)=C1C(=O)C(c2ccccc2)=C2CN3C(=O)N(CCc4ccccc4)C(=O)[C@]3(Cc3ccc(F)cc3)[C@H]21 | -2.71 (inactive) | 0.318 | 20.9 (active) | 4.68 (inactive) | 1.48 (inactive) | 0.813 (inactive) | -0.51 | -0.578 (inactive) | -1.03 (inactive) | -1.11 | -0.751 | -0.0154 | -0.435 | -0.871 | -0.975 | 1.07 | -1.68 (inactive) | -0.0557 | -0.339 | 0.0406 (inactive)
2 | C#CCCCON=C1C[C@@H](O)[C@@H](O)[C@@H]2[C@@H]3C(=O)N(CCC(=O)OCC)C(=O)[C@@H]3CC[C@@H]12 | 0.425 (inactive) | 0.309 | 16.5 (active) | 1.47 (inactive) | 0.146 (inactive) | 0.404 (inactive) | 0.194 | -9.69 (active) | 0.556 (inactive) | 0.618 | -0.284 | -0.533 | -0.675 | 0.17 | -0.608 | -1.18 | -1.66 (inactive) | 0.213 | -0.123 | -0.0981 (inactive)
3 | O=C1[C@H]2[C@H]3[C@H](O)[C@H](O)CC(=NO[C@@H]4O[C@H](CO)[C@@H](O)[C@H](O)[C@H]4O)[C@H]3CC[C@H]2C(=O)N1Cc1ccccc1 | -0.906 (inactive) | 0.0068 | 5.53 (inactive) | 0.117 (inactive) | -0.19 (inactive) | -0.801 (inactive) | 0.705 | -2.63 (inactive) | 0.587 (inactive) | 0.353 | -0.0916 | -0.0474 | -0.571 | 0.713 | -0.716 | 0.616 | -0.0221 (inactive) | 0.42 | -0.755 | 0.623 (inactive)
4 | COC(=O)c1c(CC[C@@H](CO)NC(=O)N[C@H](Cc2ccccc2)Cn2cc(-c3ccccc3N)nn2)oc(C(C)=O)c1C(=O)OC | 0.144 (inactive) | 0.5 | 29.7 (active) | 15.5 (active) | 0.845 (inactive) | 1.73 (inactive) | 0.211 | -2.69 (inactive) | 0.681 (inactive) | 1.74 | 0.238 | 0.475 | 0.169 | -0.0234 | 0.229 | -0.864 | -0.474 (inactive) | -0.415 | 0.65 | -0.0935 (inactive)
5 | COc1ccc([Si](C)(C)[C@H]2[C@H](CCO)O[C@@]3(C(=O)N(Cc4cccc(NC(=O)[C@H](C)O)c4)c4ccccc43)[C@@H]2C)cc1 | 0.868 (inactive) | 0.19 | 19.7 (active) | 5.46 (inactive) | 0.334 (inactive) | 1.8 (inactive) | 0.993 | -4.7 (inactive) | 0.621 (inactive) | -1.31 | -2.82 | -0.401 | -4.52 | -2.63 | -4.36 | -2.89 | 1.46 (inactive) | -1.02 | -2.35 | -4.28 (inactive)
6 | COc1cccc([C@@H]2Oc3ccc(Br)cc3C(=O)[C@H]2O)c1 | 0.91 (inactive) | -0.0464 | 20 (active) | 3.35 (inactive) | -0.0836 (inactive) | 0.592 (inactive) | -0.256 | 0.658 (inactive) | -1.89 (inactive) | -0.879 | 1.31 | -0.397 | -1.24 | -3.44 | -1.73 | -3.15 | -0.584 (inactive) | -0.0726 | -1.31 | -0.269 (inactive)
7 | CCc1cccc(NC(=O)O[C@H]2[C@H](OC(=O)Nc3ccc4c(c3)OCO4)[C@@H](OC(=O)Nc3ccc4c(c3)OCO4)[C@@H](OC)O[C@@H]2CO)c1 | 0.861 (inactive) | 1.01 | 7.56 (inactive) | 1.22 (inactive) | 1.37 (inactive) | 0.495 (inactive) | 0.19 | -3.12 (inactive) | -0.812 (inactive) | -1.87 | -1.1 | 0.29 | -1.66 | -1.33 | -0.976 | 0.0535 | 0.892 (inactive) | -0.806 | -0.503 | 0.735 (inactive)
8 | CCCNC(=O)[C@@H]1c2ccccc2C(=O)N(Cc2ccccc2Cl)[C@H]1c1ccc(CO)cc1 | 2.47 (inactive) | 0.227 | 1.8 (inactive) | 0.0323 (inactive) | 0.621 (inactive) | -0.505 (inactive) | 0.335 | -0.988 (inactive) | 0.601 (inactive) | -0.33 | 2.5 | 1.42 | 2.37 | -0.138 | 1.23 | 3.3 | 0.0089 (inactive) | 0.325 | 0.661 | 2.06 (inactive)
9 | COC(=O)[C@H](C)NC(=O)CCC1CC(OC(=O)NCCc2ccc(F)cc2)CC2(CCCC(COC(=O)NCC(c3ccccc3)c3ccccc3)O2)O1 (stereo not given in full) | 0.523 (inactive) | -0.194 | 8.81 (active) | 2.61 (inactive) | -0.286 (inactive) | 0.492 (inactive) | 0.71 | 0.238 (inactive) | 0.0541 (inactive) | 0.185 | -0.0262 | -1 | -0.972 | -3.44 | -3.43 | -0.727 | 1.18 (inactive) | -0.379 | -1.37 | 3.22 (inactive)
10 | CCN1C(=O)[C@H]2[C@H]3[C@H](O)[C@H](O)CC(=NOC(C)CN4CCCCc5nc(C)c(C)cc54)[C@@H]3CC[C@H]2C1=O (stereo not given in full) | 0.803 (inactive) | -0.106 | 0.29 (inactive) | 0.15 (inactive) | 0.363 (inactive) | 0.317 (inactive) | -0.518 | -0.588 (inactive) | -0.245 (inactive) | -0.239 | -0.421 | 0.111 | 0.503 | 0.0768 | 0.173 | -0.214 | -1.21 (inactive) | -0.232 | -0.0499 | -0.378 (inactive)
